Assay outcomes: PubChem BioAssay, National Center for Advancing Translational Sciences (NCATS)
An excerpt weighted towards active compounds, which were near 2.8% of everything screened.
Pol beta inh = blocks human DNA polymerase beta activity. P06746. Pol beta primer extension/strand displacement, fluorescence kinetic. Potency, µM (highest dose often 114 µM), inactives show at the highest dose activity change, negative = inhibition, actives largely listed as inhibitors. 340,000 compounds, 1.3% hits; further: potency means the concentration at half of the fitted maximal effect; on the % scale 0 is the no-effect control and ±100 the full control effect
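Pol beta (10 nM) and compounds were preincubated 15 min at room temperature, then 50 nM substrate (final) started primer extension/strand displacement. Reads were taken at 0 and 10 min; concentration-response data were fitted to a four-parameter Hill equation.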
Pol eta inh-1 = DNA polymerase eta (human) inhibition; recombinant Pol eta, fluorescent DNA replication assay; 390,000 compounds, 1.2% hits; Potency, µM (highest dose often 114 µM), for inactives: at the top dose activity change, negative = inhibition, usual class: inhibitors; further: potency means the concentration at half of the fitted maximal effect; on the % scale 0 is the no-effect control and ±100 the full control effect
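Fluorescent replication assay: 50 nM final substrate added after a 15 min room-temperature compound preincubation with 10 nM enzyme. Signal taken at 0 min and again at 10 min.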
Pol kappa inh-1 = DNA polymerase kappa (human) inhibition. Potency, µM (series often up to 107 µM), without a hit: top-dose activity, negative = inhibition, most hits filed as inhibitors. 400,000 compounds, 0.53% hits. purified Pol kappa, fluorescent DNA synthesis assay, 10 min; further: potency means the concentration at half of the fitted maximal effect; on the % scale 0 is the no-effect control and ±100 the full control effect
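Enzyme at 10 nM met test compounds for 15 min at room temperature. Substrate addition (50 nM final) began the reaction, which was monitored by fluorescence at 0 and 10 min.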
Pol iota inh = DNA polymerase iota (human) inhibition; Q9UNA4; Pol iota fluorescent replication assay, 10 min; Potency, µM (titrated, usually from 115 µM), inactives show top-dose activity, negative = inhibition, hits mostly inhibitors; 390,000 compounds, 1% hits; AID 588590; further: potency means the concentration at half of the fitted maximal effect
Target sequence (Q9UNA4 whole entry, looked up): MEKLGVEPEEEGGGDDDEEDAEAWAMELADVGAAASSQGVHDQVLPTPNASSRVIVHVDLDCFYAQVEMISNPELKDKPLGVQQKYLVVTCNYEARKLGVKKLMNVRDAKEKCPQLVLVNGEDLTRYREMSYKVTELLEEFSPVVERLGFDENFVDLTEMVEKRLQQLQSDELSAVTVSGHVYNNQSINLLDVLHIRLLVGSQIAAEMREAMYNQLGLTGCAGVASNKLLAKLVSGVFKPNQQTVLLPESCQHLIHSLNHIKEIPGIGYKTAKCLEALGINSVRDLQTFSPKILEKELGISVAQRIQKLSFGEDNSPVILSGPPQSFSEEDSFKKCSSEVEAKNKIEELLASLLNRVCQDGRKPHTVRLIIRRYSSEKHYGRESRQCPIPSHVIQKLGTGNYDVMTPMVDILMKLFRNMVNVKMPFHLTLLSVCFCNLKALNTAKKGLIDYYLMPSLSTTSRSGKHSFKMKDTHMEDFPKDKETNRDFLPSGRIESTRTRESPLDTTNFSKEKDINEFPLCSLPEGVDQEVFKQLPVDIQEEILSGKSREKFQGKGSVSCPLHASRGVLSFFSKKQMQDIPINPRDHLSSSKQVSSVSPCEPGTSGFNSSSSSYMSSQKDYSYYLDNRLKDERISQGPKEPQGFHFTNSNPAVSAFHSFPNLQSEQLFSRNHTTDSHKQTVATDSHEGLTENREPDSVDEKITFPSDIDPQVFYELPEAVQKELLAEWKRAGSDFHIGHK
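Fluorescent replication assay read twice, at 0 min and 10 min after adding 50 nM (final) substrate. Enzyme (10 nM) and compounds were first incubated 15 min at room temperature; enzyme-free buffer wells were negative controls.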
PI5P4K alpha inh = inhibitors of human PI5P4K alpha | 330,000 compounds, 1.2% hits | AID 652105 | P48426 | PI5P4Kalpha enzyme, ADP-Glo luminescence, 60 min; stronger effect = lower value | max response, %; active means max response of -50% or lower; inconclusive means between -30% and -50%; inactive means -30% or higher; further: value at the top dose of about 77 µM; on the % scale 0 is the no-effect control and ±100 the full control effect
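Enzyme plus substrate dispensed, test compounds pinned in, then ATP (5 microM final) added. After 60 min at RT, ADP-Glo reagent 1 for 45 min and reagent 2 for 30 min preceded luminescence imaging.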
WRN helicase inh = inhibitors of human WRN helicase | Q14191 | WRN helicase unwinding, fluorescent forked duplex, kinetic | Potency, µM (series often up to 114 µM), for inactives: at the highest dose activity change, negative = inhibition, usual class: inhibitors | 360,000 compounds, 0.46% hits | AID 651768; further: potency means the concentration at half of the fitted maximal effect; on the % scale 0 is the no-effect control and ±100 the full control effect; nearly all actives have a fitted effect of over 55% in size
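WRN at 20 nM final was preincubated with compound for 15 min at room temperature; reaction started with 100 nM forked duplex oligonucleotide carrying fluorophore and quencher plus 2 mM ATP (final). Unwinding followed kinetically by red fluorescence (ex 525/em 598 nm).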
PGK validate = TbPGK inhibition, hit validation; shares compounds with Pol kappa inh-1; TbPGK coupled GAPDH assay, Kinase-Glo luminescence; Potency, µM (highest dose often 57.5 µM), without a hit: at the top dose activity change, negative = inhibition, usual class: inhibitors; 500 compounds, 79% hits; further: potency means the concentration at half of the fitted maximal effect; on the % scale 0 is the no-effect control and ±100 the full control effect; nearly all actives have a fitted effect of over 65% in size
Pol iota confirm = Confirm cherry-picked inhibitors of human polymerase iota; shares compounds with Pol kappa inh-1; Pol iota primer extension, TAMRA/BHQ fluorescence; Potency, µM, actives largely listed as inhibitors; 1,500 compounds, 77% hits; AID 720496; further: potency means the concentration at half of the fitted maximal effect
GALK confirm = galactokinase (human) inhibition, confirmation; Potency, µM (doses to about 115 µM), for the others: at the top dose activity, negative = inhibition, usual class: inhibitors; shares compounds with Pol eta inh-1; purified GALK, Kinase-Glo ATP depletion luminescence; 150 compounds, 70% hits; AID 2015
GALK redox cs = counter-screen for GALK inhibitors: redox cycling H2O2 generation. shares compounds with Pol eta inh-1. Potency, µM (highest dose often 115 µM), for inactives: at the top dose activity change, negative = H2O2 signal, usual class: inhibitors. 150 compounds, 40% hits. AID 2035. Phenol red-HRP H2O2 redox cycling, absorbance 600 nm
HEK293 viability = counter-screen for GALK inhibitors: HEK293 cell cytotoxicity. shares compounds with Pol eta inh-1. HEK-293 viability, ATP luminescence (CellTiter-Glo), 24/48 h. Potency, µM (series often up to 46.1 µM), inactives show at the top dose activity change, negative = cytotoxicity, most hits filed as inhibitors. 170 compounds, 10% hits; further: potency means the concentration at half of the fitted maximal effect; on the % scale 0 is the no-effect control and ±100 the full control effect
Pol kappa inh-2 = confirmation of human DNA polymerase kappa inhibitors; shares compounds with Pol eta inh-1; 920 compounds, 76% hits; Potency, µM, usual class: inhibitors; purified Pol-kappa, fluorescent strand-displacement substrate; further: potency means the concentration at half of the fitted maximal effect
Pol eta inh-2 = confirmation of human DNA polymerase eta inhibitors; shares compounds with Pol eta inh-1; Pol eta primer extension, TAMRA/BHQ fluorescence, 10 min; Potency, µM, usual class: inhibitors; 2,600 compounds, 64% hits; AID 720502; further: potency means the concentration at half of the fitted maximal effect
The depositor's hits bear a star; ? = inconclusive; · = no result shown; [ ] = remark or other dose. Unless noted, the call rests on the fitted dose curve; in most records, active means well fitted curve in the direction sought with a large enough effect; inconclusive means small, poorly fitted or top-dose-only effect, or another doubt; inactive means no such curve, though single readings can be large; an effect the other way counts as inactive or inconclusive.

SMILES	Pol beta inh	Pol eta inh-1	Pol kappa inh-1	Pol iota inh	PI5P4K alpha inh	WRN helicase inh	Pol iota confirm	Pol eta inh-2	others
Cn1c(CNC(=O)c2ccccc2F)nnc1SCC(=O)c1ccccc1	0%	-5%	-1%	29%	3	-31%	·	·
Cn1nc(-c2ccccn2)nc2c(=O)n(C)c(=O)nc1-2	?	0.71µM*	6%	-96%	-6	-8%	·	·	PGK validate=1.6µM*;GALK confirm=2.7µM*;GALK redox cs=2.7µM*;HEK293 viability=4µM*
O=C(O)C1CCCCC1C(=O)Nc1cccc(Br)c1 (stereo unspecified)	·	13µM*	?	45µM*	?	50µM*	75*	38*	Pol kappa inh-2=19*
CC1(C)CC(=O)C2=C(C1)N(c1cccc(Cl)c1)C(=O)NC2(C(F)(F)F)C(F)(F)F	25%	-7%	-9%	20%	6	-27%	·	·
CC(C)CC(NC(=O)c1ccccc1)C(=O)N/N=C/c1ccco1 (stereo unspecified)	89µM*	14µM*	?	?	-18	-13%	·	?	PGK validate=?
O=C(COC(=O)c1c2c(nc3ccccc13)/C(=C/c1cccc([N+](=O)[O-])c1)CCC2)NC1CCS(=O)(=O)C1 (stereo unspecified)	2%	-11%	-20%	5%	24	-32%	·	·
CC(C)(C)n1ncc2c(=O)n(Cc3cccc(-c4ccccc4)c3)cnc21	·	·	3%	20%	·	·	·	·
COC(=O)\C(C(C)=O)=C(/C=C/C=C/C=C/N(C)C)N(C)C	10µM*	2.8µM*	22µM*	4µM*	1	21µM*	15*	6*	PGK validate=4.1µM*;Pol kappa inh-2=5.3*
CCCc1nc2c(=O)n(C)c(=O)nc-2n(C)n1	?	0.89µM*	6%	-97%	0	-31%	1.5*	2.7*	PGK validate=1.5µM*;GALK confirm=0.94µM*;GALK redox cs=0.67µM*;HEK293 viability=10µM*
Cc1ccc(CCNC(=O)c2cc3c(s2)-c2ccccc2OC3)cc1	14µM*	?	?	79µM*	·	·	47*	?
O=C(CSc1ccsc1[N+](=O)[O-])NCc1ccco1	?	22µM*	79µM*	?	-71*	-11%[11.6 µM]	67*	30*	Pol kappa inh-2=42*
O=C(Cc1nnc(NC(=O)Nc2ccc(F)cc2)s1)NCc1ccccc1	-13%	-5%	-1%	11%	-1	4%	·	·
O=C(N/N=C/c1cc(Cl)cc([N+](=O)[O-])c1O)NC12CC3CC(CC(C3)C1)C2	14µM*	7.9µM*	0%	11%	-69*	45µM*	·	67*	PGK validate=15µM*
O=C(CSc1nnc(-c2cccc(S(=O)(=O)N3CCCC3)c2)n1-c1ccccc1)Nc1ccc(C(=O)O)cc1	32µM*	35µM*	?	?	?	50µM*	42*	43*
O=C(O)c1ccc(-c2nc(-c3ccccc3)cs2)cc1	2%	-11%	-26%	?	-30	-15%	·	·
CCC(COC)Oc1cc(NCc2ccccc2)c2ncn(C(C)C)c2c1 (stereo unspecified)	·	79µM*	5%	3.2µM*	0	?	47*	76*
CCc1ccc(-n2nc(C)c3c(C(=O)Nc4cc(C)c(Cl)cc4OC)cc(C)nc32)cc1	2%	-17%	2%	17%	·	·	·	·
O=S(=O)(Nc1ccc(C(F)(F)F)cn1)c1ccccc1	17%	-9%	-4%	59%	0	7%	·	·
O=C(COC(=O)c1ccc(OC(F)(F)F)cc1)Nc1ncccn1	·	18µM*	?	?	0	?	60*	76*	Pol kappa inh-2=?
Cc1cc(C)cc(NC(=O)CSc2ncc(S(=O)(=O)c3ccccc3)c(=O)[nH]2)c1	6%	·	·	·	·	·	·	·
CCOC(=O)C1CCCN(C2=NC(=O)/C(=C/c3ccc(OC)cc3)S2)C1 (stereo unspecified)	0%	-9%	-4%	-15%	1	-11%	·	·
CCOc1cccc(-c2csc(C3COc4ccccc4O3)n2)c1 (stereo unspecified)	32%	0%	-5%	5%	8	-1%	·	·
NC(=O)C1CCN(C2=C(Cl)C(=O)c3ccccc3C2=O)CC1	?	6.3µM*	-9%	2.8µM*	·	-23%[57.1 µM]	42*	21*	GALK confirm=19µM*;GALK redox cs=24µM*;HEK293 viability=?
CC(=O)Nc1sc2c(c1-c1nc3ccccc3s1)CCCN(C(C)C)C2	·	·	·	·	·	·	53*	·	Pol kappa inh-2=12*
O=C(CCC1CCCCC1)NC1CCCCC1	·	-18%	-16%	31%	3	2%	·	·
CCc1ccccc1NC(=O)NNS(=O)(=O)c1cc(C)ccc1C	-27%	-21%	1%	40%	8	-3%	·	·
Cc1cc(C)c(C)c(S(=O)(=O)N2CCC(C(=O)NCCCN3CCCC3=O)CC2)c1C	·	-4%	0%	-1%	3	-4%	·	·
CN1CCN(c2ccc(CNC(=O)C3(C)Cc4c(-c5ccccc5)ccnc4O3)cc2)CC1 (stereo unspecified)	·	·	·	·	-1	-8%	·	·
Cc1ccc(NS(=O)(=O)c2cc(NC(=O)C(C)Oc3ccccc3)ccc2C)c(C)c1 (stereo unspecified)	16%	?	4%	0%	-8	-7%	·	·	GALK confirm=-9%;GALK redox cs=9%;HEK293 viability=-11%
CCn1c(C)cc(/C=C2\NC(=O)N(CC(=O)Nc3cccc(C)c3)C2=O)c1C	-12%	4%	-2%	9%	-9	-5%	·	·
